Compound activity as filed in PubChem BioAssay.
p53 reactivator – qHTS assay for re-activators of p53 using a Luc reporter | H1299 p53-A138V BP100-luciferase reporter, luminescence, 24 h | Potency, µM (titrated, usually from 92.2 µM), inactives show at the highest dose activity change, positive = activation, most hits filed as activators | 320,000 tested, 0.063% active; note: % of control where 0% means no effect; nearly all actives have a fitted effect of over 45% in size
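p53-null H1299 cells stably carrying temperature-sensitive p53-A138V and a BP100-luciferase reporter were pinned with compounds (4-point, 1:5 series) and held 24 hrs at 37 deg C. Luminescence was read 10 min after detection reagent.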
ELG1 genotoxic – qHTS screen for small molecules that induce genotoxicity in human embryonic kidney (HEK293T) cells expressing luciferase-tagged ELG1. HEK293T ELG1-luciferase reporter, luminescence, 16 h. Potency, µM (highest dose often 46 µM), for inactives: at the highest dose activity change, positive = activation, hits mostly activators. 330,000 tested, 1.3% active; note: % of control where 0% means no effect; nearly all actives have a fitted effect of over 60% in size
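Step 1: seed 2,000 HEK293T ELG1-luciferase cells per well. Step 2: add compound or DMSO, incubate 16 hr at 37 °C. Step 3: ONE-Glo, 30 min at room temperature, read luminescence.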
Rab9 prom act – qHTS Assay for Rab9 Promoter Activators | 320,000 tested, 2.8% active | Huh7 Rab9 promoter-luciferase reporter, luminescence, 24 h | Potency, µM (series often up to 9.22 µM), without a hit: at the top dose activation, negative = inhibition, actives largely listed as activators; note: % of control where 0% means no effect; nearly all actives have a fitted effect of over 60% in size
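Using Huh7 cells stably transfected with Rab9 promoter–luciferase, compounds were incubated 24 h at 37 °C, 5% CO2; luciferase luminescence was read 10 min after reagent addition.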
SMN2 splice up – qHTS Assay for Enhancers of SMN2 Splice Variant Expression; AID 1458, 2008; 210,000 tested, 2.8% active; HEK293 SMN2-luciferase splicing reporter, luminescence, 30-36 h; Potency, µM (series often up to 46.1 µM), without a hit: at the highest dose activity change, positive = activation, usual class: activators; note: % of control where 0% means no effect; nearly all actives have a fitted effect of over 55% in size
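qHTS luciferase splicing reporter: luminescence rises when SMN2 exon 7 is included in transfected HEK293 cells. Compound exposure lasted 30-36 h at 37C, with 4.5 mM final sodium butyrate as control, followed by a ONE-Glo read.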
FLuc counter – qHTS profiling assay for firefly luciferase inhibitor/activator using purifed enzyme and Km concentrations of substrates (counterscreen for miR-21 project); Potency, µM (highest dose often 57.5 µM), without a hit: at the highest dose activity change, negative = inhibition, usual class: inhibitors; 360,000 tested, 6.9% active; AID 588342, 2011; Luciferin 4-monooxygenase (Photinus pyralis), P08659; purified FLuc, Km substrates, luminescence inhibition;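 note: plate controls were vehicle for no effect and reference inhibitor for full effect; nearly all actives have a fitted effect of over 55% in size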
Target sequence (P08659 whole entry, looked up): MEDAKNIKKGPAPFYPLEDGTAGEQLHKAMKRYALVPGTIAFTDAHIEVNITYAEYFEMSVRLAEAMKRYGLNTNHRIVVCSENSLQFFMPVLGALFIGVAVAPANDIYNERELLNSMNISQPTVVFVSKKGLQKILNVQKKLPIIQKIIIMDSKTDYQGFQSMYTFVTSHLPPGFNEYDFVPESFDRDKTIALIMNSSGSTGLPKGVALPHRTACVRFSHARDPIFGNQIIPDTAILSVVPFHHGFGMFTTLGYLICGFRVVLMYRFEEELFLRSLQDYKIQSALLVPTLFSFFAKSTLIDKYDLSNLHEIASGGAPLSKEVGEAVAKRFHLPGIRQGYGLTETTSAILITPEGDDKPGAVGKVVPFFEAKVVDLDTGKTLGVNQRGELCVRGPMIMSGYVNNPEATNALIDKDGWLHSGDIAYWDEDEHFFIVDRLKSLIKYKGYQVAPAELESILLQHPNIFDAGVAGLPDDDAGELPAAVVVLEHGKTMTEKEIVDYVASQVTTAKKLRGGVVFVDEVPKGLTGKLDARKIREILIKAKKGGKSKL
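Biochemical qHTS of compounds, final roughly 60 µM downward over six points, against 10 nM purified firefly luciferase using Km concentrations of substrates (10 uM D-luciferin, 10 uM ATP) in Tris acetate pH 7.5 buffer; luminescence output.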
NPC1 prom act – qHTS Assay for NPC1 Promoter Activators | Huh7 NPC1 promoter luciferase reporter, 24 h | 320,000 tested, 2.4% active | Potency, µM (series often up to 9.22 µM), inactives show top-dose activation, usual class: activators; note: % of control where 0% means no effect; nearly all actives have a fitted effect of over 60% in size
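Compounds in DMSO were transferred onto Huh7 NPC1-luciferase reporter cells pre-incubated 2 h; after 24 h at 37 °C, Amplite reagent was dispensed and luminescence recorded 10 min later.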
Numbers without * were called inactive; ? = inconclusive; . = no result given; [ ] = another dose, or the depositor's remark. An excerpt weighted towards active compounds, which were near 7.4% of everything screened. Calls come from the whole dose curve; as a rule, active = well fitted curve in the direction sought with a large enough effect; inconclusive = small, poorly fitted or top-dose-only effect, or another doubt; inactive = no such curve, though single readings can be large; an effect the other way counts as inactive or inconclusive. Potency is the fitted concentration of half-maximal effect.

SMILES	p53 reactivator	ELG1 genotoxic	Rab9 prom act	SMN2 splice up	FLuc counter	NPC1 prom act
CCOC(=O)c1c(NC(=O)c2cc3ccccc3c(=O)o2)sc2c1CCC(C(C)(C)C)C2 (stereo not given)	.	.	.	-4%	17µM*	.
COc1cccc(NC(=O)CC(=O)Nc2ccc3nc4n(c(=O)c3c2)CCCCC4)c1	.	.	.	-3%	-18%	.
C=C(C)COc1ccc2c(C)c(CC(=O)OC)c(=O)oc2c1C	10%	9.2µM*	?	-36%	9.5µM*	?
CCc1cccc(C)c1NC(=O)C(CC)n1nc(C)c2c(C)n(-c3ccccc3)nc2c1=O (stereo not given)	.	.	.	.	-9%	.
CCOC(=O)C1CCCN(Cc2cn3c(-c4ccc(Br)cc4)nnc3s2)C1 (stereo not given)	.	.	.	.	-2%	.
COc1ccc(/C=C2\SC(=O)N(CCNC(=O)Cn3cnnn3)C2=O)cc1	?	4µM*	3.2µM*	7.9µM*	12µM*	2.8µM*
CCc1cccc(CC)c1N(COC)C(=O)Cn1c(C)nc2ccccc21	.	.	.	-3%	-6%	.
COc1ccc(-c2cc3nc(N)cc(=O)n3[nH]2)cc1	.	.	.	9%	-13%	.
NC(=O)CN1CCN(c2nc(-c3ccc(F)cc3)cs2)CC1	-5%	-1%	4%	-10%	?	-2%
CCn1c(C)cc(C(=O)CSc2nnnn2C2CCCC2)c1C	?	?	0.71µM*	.	1.9µM*	0.71µM*
O=C(CSCc1cnn(-c2ccccc2)c1-n1cccc1)NCc1ccccc1F	.	.	.	.	-13%	.
COc1ccc(CNc2ncnc3c2nc2n3CCCC2)cc1	.	.	.	.	-7%	.
N#Cc1ccc(NC(=O)c2cc(-c3cccc(Cl)c3)on2)cc1	.	.	.	4%	-4%	.
CN(C)c1ccc(NC(=O)c2cnsn2)cc1	-4%	?	?	.	3µM*	?
O=C(CSc1ncccn1)N1CCCc2ccccc21	7%	29%	-3%	0%	0%	0%
COc1ccccc1Oc1ccc(N/C=C/C(=O)c2ccc(C)o2)cc1	-1%	12%	?	22%	7.6µM*	?
O=C(NCCc1ccc(F)cc1)Nc1ccc2c(c1)OCO2	2%	14%	2.8µM*	.	?	?
CCN(CC)S(=O)(=O)c1ccc(C)c(NC(=O)COC(=O)CNC(=O)c2ccc(C(C)(C)C)cc2)c1	-9%	1%	0%	17%	0.54µM*	-1%
COc1ccc(-n2c(C)cc(-c3cn4cccc(C)c4n3)c2C)cc1	-2%	-5%	2%	-18%	?	1%
Cc1ccc(C(=O)OCC(=O)Nc2ccccc2C(F)(F)F)cc1S(=O)(=O)N1CCCCC1	-9%	-5%	-3%	.	-2%	0%
CC(C(=O)O)N1C(=O)/C(=C/C=C/c2ccco2)SC1=S (stereo not given)	3%	0%	1%	-9%	17µM*	8%
O=C(N/N=C/c1ccc(Cl)cc1Cl)c1n[nH]c2c1CCCC2	?	?	14%	14µM*	?	0%
COC(=O)c1ccc(N=NN2CCCCCC2)cc1	?	?	3.2µM*	13µM*	6.7µM*	2.2µM*
O=C1NNC(c2ccccc2)=N/C1=C\c1ccccc1	-1%	-1%	-3%	.	0%	18%
Clc1ccc(-c2ccc(CN3CCCCC3)o2)cc1	.	5%	19%	.	?	1%
SMILES	p53 reactivator	ELG1 genotoxic	Rab9 prom act	SMN2 splice up	FLuc counter	NPC1 prom act
CCN(CC)S(=O)(=O)c1ccc(C(=O)NC2=NCCS2)cc1	3%	1%	2%	.	1%	-1%
Cc1ccc(CNC(=O)c2ccc3c(=O)[nH]c4c(C(=O)NCC5CCCO5)sc(=S)n4c3c2)cc1 (stereo not given)	-4%	-10%	1%	-5%	19µM*	-2%
Cc1cccc(-n2c(SCC(=O)c3ccccc3)nnc2-c2ccc(Br)cc2)c1	.	.	.	.	0%	.
CCCS(=O)(=O)c1nc(S(=O)(=O)c2ccc(C)cc2)c(NCC(C)C)s1	.	.	.	-1%	-2%	.
CCOC(=O)c1c(C)[nH]c(C)c1C(=O)CSc1nnc(-c2ccc(OC(F)F)cc2)o1	-4%	-4%	1%	-54%	5%	0%
Cc1cnc(NC(=O)c2ccncc2)s1	0%	11%	24%	?	?	13%
Cc1ccc2c(ccn3cc4c(c(=O)n(C)c(=O)n4C)c23)c1	-3%	?	-16%	-6%	2.7µM*	4%
CCOc1ccc(C(=O)C(C)OC(=O)C2CCN(c3ccc(C(F)(F)F)cn3)CC2)cc1 (stereo not given)	-2%	18µM*	-1%	.	-1%	-1%
C/C(=N\NC(=O)c1cc(C)[nH]n1)c1cccs1	22%	?	0.32µM*	11µM*	12µM*	1.1µM*
O=C(/C(C=Nc1cccc(C(F)(F)F)c1)=C(/O)c1ccco1)C(F)(F)F	?	?	0%	?	24µM*	-2%
O=C(COc1cccc(Cl)c1Cl)Nc1ccc2c(c1)CCC2	-3%	-3%	12%	-7%	-1%	-1%
CC(=O)Oc1ccc2c(c1)CCC1C2CC[C@]2(C)C(=O)CCC12 (stereo not given in full)	.	.	.	11%	.	.
CCc1nc2sc3c(=O)[nH]cnc3c2c2c1CSC(C)(C)C2	-1%	7%	-3%	.	-1%	-2%
Cc1ccc(N2C(S)=C(C#N)C(=O)NC23CCCCC3)cc1	?	1%	-5%	19%	17µM*	-2%
COc1ccc(C(=O)NC(=S)NC(C)(C)C)cc1Br	22%	9%	?	17%	11µM*	29%
CCc1ccc2nc(N)sc2c1	1%	?	3.5µM*	20µM*	11µM*	2.2µM*
Cc1ccc(C(=O)NCCc2csc(-c3cccc(F)c3)n2)cc1C	.	.	.	.	19µM*	.
CC1=CCC(C(=O)O)C(C(=O)O)C1 (stereo not given)	-8%	3%	-2%	-8%	5%	-2%
CCOCc1cc(CN2CCN(c3cccc(Cl)c3)CC2)c(O)c2ncccc12	.	.	.	10%	-4%	.
CC(=O)N=c1sc2ccccc2n1C	3%	14%	14%	-16%	-1%	-3%
CCSc1ccccc1-c1nc(-c2ccncc2)no1	.	19%	29%	.	?	?
CCOC(=O)N1CCN(C(=O)CSCc2ccccc2)CC1	?	17%	?	11µM*	?	?
